From PubChem BioAssay (Tox21) come the findings set out here.

A short description of experiment [1]: qHTS RealTime-Glo MT Cell Viability Assay in HEK293 cells - 0 hour (AID 1224880). Also: top concentration of the series differs between compounds; nearly all actives have a fitted effect of over 45% in size. The note with it: RealTime-Glo luminescence; series mostly up to 76.8 µM. A digest of the protocol:
(§1)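 Viable HEK293 cells reduce a cell-permeant prosubstrate; the product diffuses out and is consumed by NanoLuc in the medium to give light. Compounds went in after a 5 h incubation and plates were read over the treatment course.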
In general terms: In qHTS, concentration-response curves come from the screen itself.

Experiment [2] can be described thus: A CellTox Green Cytotoxicity Assay to monitor cytotoxicity in HEK293 cells - 32 hour (AID 1224881). Also: nearly all actives have a fitted effect of over 40% in size. The settings on record: CellTox Green fluorescence; series mostly up to 76.8 µM. The procedure, abridged:
(§2)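 Fluorescence intensity, read at 0, 8, 16, 24, 32 and 40 h of compound treatment, reflected dye binding to DNA of dead HEK293 cells; compounds (23 nL, DMSO) were added 5 h after plating cells with reagent.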

Experiment [3] is described as follows: A CellTox Green Cytotoxicity Assay to monitor cytotoxicity in HepG2 cells - 0 hour (AID 1224882). Also: nearly all actives have a fitted effect of over 35% in size. The settings on record: CellTox Green fluorescence; series mostly up to 76.8 µM. The procedure, abridged:
(§3)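 Using 1536-well format, dye-containing HepG2 suspension was seeded, allowed 5 h at 37 C/5% CO2, dosed by pintool with compounds, positive and negative controls, and imaged for fluorescence across 40 h.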

The nature of experiment [4]: A CellTox Green Cytotoxicity Assay to monitor cytotoxicity in HepG2 cells - 32 hour (AID 1224883). Also: nearly all actives have a fitted effect of over 50% in size. The note with it: CellTox Green fluorescence; series mostly up to 76.8 µM. The procedure, abridged: as §3
Experiment [5] is described as follows: qHTS RealTime-Glo MT Cell Viability Assay in HepG2 cells - 16 hour (AID 1224885). Also: nearly all actives have a fitted effect of over 50% in size. The note with it: RealTime-Glo luminescence; series mostly up to 76.8 µM. The procedure, abridged:
(§4)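 Viability was tracked continuously by NanoLuc luminescence from prosubstrate reduced by living HepG2 cells, at successive time points over 40 h of compound exposure. Cells with reagent were preincubated 5 h at 37 °C before compound addition.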

The nature of experiment [6]: qHTS RealTime-Glo MT Cell Viability Assay in HEK293 cells - 24 hour (AID 1224886). Also: top concentration of the series differs between compounds; nearly all actives have a fitted effect of over 50% in size. The note with it: RealTime-Glo luminescence; series mostly up to 76.8 µM. The procedure, abridged:
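Viability tracked continuously by luminescence as live cells reduce a prosubstrate for NanoLuc; HEK293 cells preincubated 5 h, compound-treated at 37 C, and read at 0, 8, 16, 24, 32 and 40 h.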

Experiment [7] is described as follows: qHTS RealTime-Glo MT Cell Viability Assay in HEK293 cells - 8 hour (AID 1224887). Also: top concentration of the series differs between compounds; nearly all actives have a fitted effect of over 50% in size. The note with it: RealTime-Glo luminescence; series mostly up to 76.8 µM. A digest of the protocol: as §1
A short description of experiment [8]: A CellTox Green Cytotoxicity Assay to monitor cytotoxicity in HEK293 cells - 16 hour (AID 1224888). Also: nearly all actives have a fitted effect of over 35% in size. The note with it: CellTox Green fluorescence; series mostly up to 76.8 µM. The procedure, abridged:
as §2

A short description of experiment [9]: qHTS RealTime-Glo MT Cell Viability Assay in HepG2 cells - 0 hour (AID 1224889). Also: nearly all actives have a fitted effect of over 50% in size. The settings on record: RealTime-Glo luminescence; series mostly up to 76.8 µM. The procedure, abridged:
as §4

Experiment [10] can be described thus: A CellTox Green Cytotoxicity Assay to monitor cytotoxicity in HepG2 cells - 8 hour (AID 1224890). Also: nearly all actives have a fitted effect of over 45% in size. The note with it: CellTox Green fluorescence; series mostly up to 76.8 µM. A digest of the protocol: as §3
A short description of experiment [11]: qHTS assay to identify small molecule antagonists of the estrogen receptor alpha (ER-alpha) signaling pathway using the BG1 cell line in the presence of 0.1 nM 17-beta-estradiol - cell viability counter screen (AID 1259241). Also: nearly all actives have a fitted effect of over 40% in size. The settings on record: VM7Luc4E2 (BG1) viability, CellTiter-Fluor protease, 22 h, 0.1 nM estradiol agonist added; series mostly up to 92.4 µM. A digest of the protocol: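 Viability in VM7Luc4E2 cells after 22 hr compound exposure under 0.1 nM 17beta-estradiol stimulation, by CellTiter-Fluor.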

For experiment [12], the target named is Estrogen receptor (Homo sapiens) (UniProt P03372). In words: qHTS assay to identify small molecule antagonists of the estrogen receptor alpha (ER-alpha) signaling pathway using the BG1 cell line in the presence of 0.1 nM 17-beta-estradiol (AID 1259244). Also: nearly all actives have a fitted effect of over 50% in size. The settings on record: VM7Luc4E2 (BG1) ERE-luciferase, antagonist mode, 0.1 nM E2, 22 h; series mostly up to 92.4 µM. A digest of the protocol:
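Estradiol at 0.1 nM (final) stimulates the endogenous ER-alpha of VM7Luc4E2 cells carrying an ERE-driven luciferase; compounds are co-incubated 22 h at 37C and luciferase output quantified by luminescence.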

The nature of experiment [13]: qHTS assay to identify small molecule HDAC inhibitors (AID 1259364). Also: potency is read from the fitted curve at half-maximal effect.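 Also: wild-type HCT-116 cells with endogenous class I/II HDAC activity; nearly all actives have a fitted effect of over 45% in size.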 The settings on record: HCT-116 HDAC-Glo I/II luminescence, 2 h; series mostly up to 92.4 µM. A digest of the protocol:
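Read-out: luminescence of HDAC-Glo I/II reagent, 30 min RT, reflecting class I/II deacetylase activity in whole HCT-116 cells pre-exposed 2 h to DMSO-dissolved compounds.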

Experiment [14] in a line: qHTS assay to identify small molecule agonists of the sonic hedgehog signaling (Shh) pathway - cell viability counter screen (AID 1259366). Also: nearly all actives have a fitted effect of over 50% in size. Also: potency is read from the fitted curve at half-maximal effect. The settings on record: NIH/3T3 Gli1-Luc viability, CellTiter-Fluor, 24 h; series mostly up to 92.4 µM. The procedure, abridged: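 Stable Gli1-Luc NIH/3T3 clone, 2,000 cells/well. Compound exposure 24hr at 37C. Read-out: CellTiter-Fluor fluorescence.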

The nature of experiment [15]: A CellTox Green Cytotoxicity Assay to monitor cytotoxicity in HEK293 cells - 8 hour (AID 1224884). Also: nearly all actives have a fitted effect of over 35% in size. The settings on record: CellTox Green fluorescence; series mostly up to 76.8 µM. A digest of the protocol:
as §2

A short description of experiment [16]: qHTS assay to identify small molecule antagonists of the androgen receptor (AR) signaling pathway using the MDA cell line in the presence of 0.5 nM R1881 - cell viability counter screen (AID 1259242). Also: nearly all actives have a fitted effect of over 45% in size. The note with it: MDA-kb2 viability, CellTiter-Fluor protease fluorescence, 16 h; series mostly up to 92.4 µM. A digest of the protocol:
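Viability of MDA-kb2 cells was multiplexed with the luciferase AR readout; after 16 hr with compounds and R1881 at 0.5 nM final, CellTiter-Fluor fluorescence was recorded.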

A short description of experiment [17]: qHTS assay to identify small molecule HDAC inhibitors - cell viability counter screen (AID 1259365). Also: nearly all actives have a fitted effect of over 50% in size. The note with it: HCT-116 viability, CellTiter-Glo ATP luminescence, 2 h; series mostly up to 92.4 µM. A digest of the protocol: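 Cytotoxicity was gauged in wild-type HCT-116 cells after a brief 2hr treatment with DMSO-dissolved compounds at 37C and 5% CO2, using CellTiter-Glo luminescence developed for 30min at room temperature.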

Experiment [18] in a line: qHTS assay to identify small molecule antagonists of the sonic hedgehog signaling (Shh) pathway - cell viability counter screen (AID 1259367). Also: nearly all actives have a fitted effect of over 55% in size. Also: potency is read from the fitted curve at half-maximal effect. The settings on record: NIH/3T3 Gli1-Luc viability, CellTiter-Fluor, 24 h; series mostly up to 92.4 µM. The procedure, abridged:
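After a 4 hr settling period, 3T3 Gli1-Luc cells were treated with DMSO-dissolved chemicals and conditioned medium, kept 24 hr at 37C in 5% CO2, and assayed for viability by CellTiter-Fluor fluorescence following 1 hr reagent incubation.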

Experiment [19] can be described thus: qHTS assay to identify small molecule phospholipidosis (PLD) inducers (AID 1259344; active = well fitted curve in the direction sought with a large enough effect; an effect the other way counts as inactive or inconclusive). The note with it: HepG2 phospholipidosis, LipidTOX Red imaging, 24 h; series mostly up to 38.3 µM. The procedure, abridged: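 HepG2 cells grown on collagen I take up LipidTOX Red while exposed to compound for 24 h; after fixation they are imaged at 20x and pit metrics are extracted.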

In experiment [20] the target is Androgen receptor (Homo sapiens) (UniProt P10275). In words: qHTS assay to identify small molecule antagonists of the androgen receptor (AR) signaling pathway using the MDA cell line in the presence of 0.5 nM R1881 (AID 1259243). Also: nearly all actives have a fitted effect of over 50% in size. The note with it: MDA-kb2 MMTV-luciferase, R1881 0.5 nM, 16 h; series mostly up to 92.4 µM. The procedure, abridged: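 Reporter cells cultured without CO2 receive test chemicals, then 0.5 nM R1881 final; after 16 hr at 37C, ONE-Glo is added and light output recorded.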
Androgen receptor (Homo sapiens), sequence (P10275 whole entry, looked up): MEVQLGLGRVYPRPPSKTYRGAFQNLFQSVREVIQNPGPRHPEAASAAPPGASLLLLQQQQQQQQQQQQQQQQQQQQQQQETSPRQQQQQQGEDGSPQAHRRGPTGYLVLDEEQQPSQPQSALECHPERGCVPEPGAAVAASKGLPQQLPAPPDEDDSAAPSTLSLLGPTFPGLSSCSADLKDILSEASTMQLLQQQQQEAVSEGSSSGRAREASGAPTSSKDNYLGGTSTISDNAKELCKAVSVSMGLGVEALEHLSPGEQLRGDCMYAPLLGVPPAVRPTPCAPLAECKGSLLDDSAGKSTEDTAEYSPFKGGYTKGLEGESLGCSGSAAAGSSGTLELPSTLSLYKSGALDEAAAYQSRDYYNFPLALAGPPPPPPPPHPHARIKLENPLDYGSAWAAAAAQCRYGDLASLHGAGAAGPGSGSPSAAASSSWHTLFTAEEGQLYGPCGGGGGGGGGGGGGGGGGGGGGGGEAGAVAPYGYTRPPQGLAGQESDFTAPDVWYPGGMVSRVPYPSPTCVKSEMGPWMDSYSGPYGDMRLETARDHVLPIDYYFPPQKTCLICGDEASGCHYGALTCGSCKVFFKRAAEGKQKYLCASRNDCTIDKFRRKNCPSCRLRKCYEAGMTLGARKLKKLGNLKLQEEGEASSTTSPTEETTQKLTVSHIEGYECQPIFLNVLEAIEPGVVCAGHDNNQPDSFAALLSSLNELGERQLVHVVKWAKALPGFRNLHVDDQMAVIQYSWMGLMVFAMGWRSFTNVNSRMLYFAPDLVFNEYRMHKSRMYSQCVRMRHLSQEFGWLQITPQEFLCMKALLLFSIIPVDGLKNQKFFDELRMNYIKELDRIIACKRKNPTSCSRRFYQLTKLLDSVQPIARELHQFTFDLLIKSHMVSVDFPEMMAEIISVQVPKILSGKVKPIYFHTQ

Structures are written as SMILES. Unmarked numbers belong to inactive results. Inconclusive results are not listed. Active and inactive are the calls of the source. Unless noted, calls follow the shape of the dose curve; as a rule, active = well fitted curve in the direction sought with a large enough effect in the repeat runs; inconclusive = weak or mixed curves; inactive = no such curve, though single readings can be large; an effect the other way counts as inactive or inconclusive.

Estrogen receptor (Homo sapiens), sequence (P03372 whole entry, looked up): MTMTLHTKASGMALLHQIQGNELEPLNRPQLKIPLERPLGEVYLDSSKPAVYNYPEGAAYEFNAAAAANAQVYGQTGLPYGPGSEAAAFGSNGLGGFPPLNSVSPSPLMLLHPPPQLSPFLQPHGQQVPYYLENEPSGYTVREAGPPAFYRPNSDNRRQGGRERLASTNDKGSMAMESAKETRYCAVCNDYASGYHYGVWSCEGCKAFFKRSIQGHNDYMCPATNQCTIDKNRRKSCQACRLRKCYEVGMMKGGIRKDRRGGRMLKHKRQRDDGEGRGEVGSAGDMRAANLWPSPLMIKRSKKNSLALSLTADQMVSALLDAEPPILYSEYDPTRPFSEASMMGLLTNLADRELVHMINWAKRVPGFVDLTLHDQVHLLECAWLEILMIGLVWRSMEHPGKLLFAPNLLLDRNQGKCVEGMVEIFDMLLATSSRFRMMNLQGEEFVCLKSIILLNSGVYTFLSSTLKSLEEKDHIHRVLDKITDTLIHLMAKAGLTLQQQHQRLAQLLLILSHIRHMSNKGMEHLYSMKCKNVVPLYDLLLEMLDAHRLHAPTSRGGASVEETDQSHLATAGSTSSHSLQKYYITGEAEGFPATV

Consider `Cc1cc(N)n(-c2ccccc2)n1`, for which the Potency result in experiment [1], in [2], in experiment [3], in [4], in [6] and in [7] was “inactive” throughout. Further, the Potency result in experiment [8], in experiment [9], in experiment [10], in [11], in [12] and in experiment [14] was “inactive” in each case. In experiment [5], the compound was called inactive. For the same compound, in experiment [13], the Potency was 27.3 µM (active).
As to `CC/C=C\CCO`, the Potency entry in [1], in experiment [2], in [3], in experiment [4], in experiment [15] and in experiment [6] was “inactive” throughout. Also, the Potency entry in [7], in experiment [9], in [10], in experiment [11], in experiment [16] and in experiment [13] was “inactive” throughout. The Potency result in experiment [14] and in experiment [18] was “inactive” in each case. Moreover, the result in experiment [17] was inactive.
As to `O=C1CCCN1CCO`, the Potency result in [1], in experiment [2], in experiment [3], in experiment [4], in experiment [15] and in [6] was “inactive” each time. The Potency result in experiment [8], in experiment [9], in experiment [10], in [11], in experiment [13] and in [14] was “inactive” each time. Moreover, the outcome in experiment [17] was inactive.
As for `Cc1cccc(C)c1NC(=O)CN1CCCC1`, the Potency entry in experiment [1], in experiment [2], in [3], in experiment [4], in [6] and in [7] was “inactive” each time. The Potency entry in experiment [8], in experiment [9], in [10], in experiment [11], in experiment [16] and in experiment [19] was “inactive” in each case. In addition, the Potency result in [13], in experiment [14] and in experiment [18] was “inactive” throughout. Besides, the compound was called inactive in [5] and in experiment [17].
As for `CC(C(=O)O)c1ccc(/C=C2\CCCCC2=O)cc1` (stereo not given), the Potency result in experiment [1], in [2], in [3], in [4], in experiment [6] and in experiment [7] was “inactive” throughout. For the same compound, the Potency result in experiment [8], in experiment [9], in experiment [10], in [11], in [16] and in [19] was “inactive” in each case. For the same compound, the Potency result in [14] is “inactive”. Moreover, the outcome in [17] was inactive.
Take `C=CC(C)CCC=C(C)C` (stereo not given): the Potency entry in experiment [1], in experiment [2], in experiment [3], in experiment [4], in experiment [6] and in experiment [7] was “inactive” in each case. Moreover, the Potency result in experiment [8], in experiment [9], in experiment [10], in [11], in experiment [16] and in experiment [14] was “inactive” throughout. Also, in [18], the Potency entry is “inactive”. The result in experiment [5] and in experiment [17] was inactive.
Regarding `CCCOC(C)=O`, the Potency result in [1], in experiment [2], in experiment [3], in experiment [4], in [6] and in [7] was “inactive” in each case. The Potency entry in [8], in experiment [9], in experiment [10], in [11], in [16] and in [20] was “inactive” throughout. In addition, the Potency result in experiment [12], in experiment [13] and in [14] was “inactive” each time. For the same compound, the compound was classed as inactive in experiment [5] and in experiment [17].
In the case of `Nc1ccccc1Nc1ccccc1`, the Potency result in [1], in experiment [2], in experiment [3], in experiment [4], in experiment [15] and in experiment [6] was “inactive” throughout. Further, the Potency entry in experiment [8], in experiment [9], in experiment [10], in experiment [11], in experiment [16] and in experiment [13] was “inactive” in each case. The Potency is 68.8 µM (active) in [14] and 54.6 µM (active) in [18].
Regarding `Sc1nc(S)nc(S)n1`, the Potency result in experiment [1], in [2], in experiment [3], in experiment [4], in experiment [6] and in experiment [7] was “inactive” throughout. Besides, the Potency result in experiment [8], in [9], in [10], in experiment [11], in experiment [16] and in experiment [13] was “inactive” each time. For the same compound, the Potency result in [14] and in [18] was “inactive” each time. In addition, the outcome in [5] and in experiment [17] was inactive.
